Laboratory results published in PubChem BioAssay (EPA / NIEHS).
Inconclusive results are not listed. The source made the active and inactive calls. The calls were made as follows: active = hit-call score of the fitted dose curve at least 0.9, where 1 is the maximum; inconclusive = response in the unintended direction; inactive = score below 0.9.

Assays:
[1] = biological target: human Adrenergic, Alpha 2A Receptor (Adra2A), ADRA2A (gene 150) (UniProt P08913); experiment: NVS_GPCR_hAdra2A: NovaScreen (NVS) G Protein-Coupled Receptor Assay for human Adrenergic, Alpha 2A Receptor (Adra2A) (AID 2283257)
Outline: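 Radioligand filter-binding was run on HT29-derived membranes, cell-free, read by scintillation counting 1 h after dosing. Primary screening was in duplicate at 25 uM, with concentration series in follow-up. Loss of signal versus DMSO indicates displacement.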

[2] = biological target: human Adrenergic, Beta 1 Receptor (Adrb1), ADRB1 (gene 153) (UniProt P08588); experiment: NVS_GPCR_hAdrb1: NovaScreen (NVS) G Protein-Coupled Receptor Assay for human Adrenergic, Beta 1 Receptor (Adrb1) (AID 2283258)
human Adrenergic, Beta 1 Receptor (Adrb1), ADRB1 (gene 153), sequence (P08588 whole entry, looked up): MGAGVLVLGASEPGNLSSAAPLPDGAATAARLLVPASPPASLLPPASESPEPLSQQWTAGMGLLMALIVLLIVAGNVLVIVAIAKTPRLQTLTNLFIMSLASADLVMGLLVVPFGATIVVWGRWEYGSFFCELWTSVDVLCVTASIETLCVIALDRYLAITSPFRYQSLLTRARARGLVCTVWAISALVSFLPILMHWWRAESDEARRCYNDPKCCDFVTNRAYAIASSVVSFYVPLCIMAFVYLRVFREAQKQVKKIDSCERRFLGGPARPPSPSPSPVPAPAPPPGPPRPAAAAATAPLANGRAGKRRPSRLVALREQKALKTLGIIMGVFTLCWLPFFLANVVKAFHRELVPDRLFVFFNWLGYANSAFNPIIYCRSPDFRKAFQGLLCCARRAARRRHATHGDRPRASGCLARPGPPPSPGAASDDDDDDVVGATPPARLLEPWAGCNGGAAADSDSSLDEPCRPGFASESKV
Outline: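 Cell-free radioligand displacement on receptor from human neuroepithelioma cells; 2 h after dosing, filter-based scintillation counting. Primary screen in duplicate at 25 uM, actives retested in concentration series; loss of signal vs DMSO baseline.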

[3] = biological target: human Adrenergic, Alpha 2c Receptor (Adra2C), ADRA2C (gene 152) (UniProt P18825); experiment: NVS_GPCR_hAdra2C: NovaScreen (NVS) G Protein-Coupled Receptor Assay for human Adrenergic, Alpha 2c Receptor (Adra2C) (AID 2283259)
human Adrenergic, Alpha 2c Receptor (Adra2C), ADRA2C (gene 152), sequence (P18825 whole entry, looked up): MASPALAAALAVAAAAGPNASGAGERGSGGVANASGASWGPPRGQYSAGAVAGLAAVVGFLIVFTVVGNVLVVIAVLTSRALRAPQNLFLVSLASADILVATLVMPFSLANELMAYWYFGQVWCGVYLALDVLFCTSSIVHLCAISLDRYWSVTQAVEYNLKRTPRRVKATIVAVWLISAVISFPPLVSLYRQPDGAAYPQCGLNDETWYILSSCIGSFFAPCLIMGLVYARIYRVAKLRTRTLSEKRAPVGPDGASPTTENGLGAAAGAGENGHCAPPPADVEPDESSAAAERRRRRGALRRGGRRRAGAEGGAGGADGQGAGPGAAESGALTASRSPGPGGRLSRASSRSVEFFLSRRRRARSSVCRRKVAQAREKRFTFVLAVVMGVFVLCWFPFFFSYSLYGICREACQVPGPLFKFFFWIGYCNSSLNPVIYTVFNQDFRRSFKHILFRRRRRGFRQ
Outline: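 Radioligand binding on Sf9-expressed receptor membranes, 1 h after chemical dosing, filter-based scintillation read-out. Loss of binding fitted positively versus DMSO; primary duplicate screen at 25 uM, actives retested in concentration series.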

[4] = biological target: Beta-2 adrenergic receptor (Homo sapiens) (UniProt P07550); experiment: NVS_GPCR_hAdrb2: NovaScreen (NVS) G Protein-Coupled Receptor Assay for human Adrenergic, Beta 2 Receptor (Adrb2) (AID 2283261)
Beta-2 adrenergic receptor (Homo sapiens), sequence (P07550 whole entry, looked up): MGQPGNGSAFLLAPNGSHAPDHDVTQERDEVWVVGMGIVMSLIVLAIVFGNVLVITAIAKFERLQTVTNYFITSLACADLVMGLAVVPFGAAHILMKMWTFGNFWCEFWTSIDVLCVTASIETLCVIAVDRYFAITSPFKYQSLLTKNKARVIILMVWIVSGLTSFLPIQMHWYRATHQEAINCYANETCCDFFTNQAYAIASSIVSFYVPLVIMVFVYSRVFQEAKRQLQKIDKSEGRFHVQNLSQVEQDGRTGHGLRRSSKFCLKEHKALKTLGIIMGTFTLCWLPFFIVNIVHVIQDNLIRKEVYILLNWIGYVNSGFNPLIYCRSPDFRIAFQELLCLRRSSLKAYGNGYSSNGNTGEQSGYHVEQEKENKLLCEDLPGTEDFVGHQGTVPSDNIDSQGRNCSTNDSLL
Outline: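 Filter-based radioligand binding using receptor prepared from CHO cells, 1 h incubation, scintillation counting. Primary screen in duplicate at 25 uM, actives retested in concentration series; loss of binding relative to DMSO.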

[5] = biological target: Type-1 angiotensin II receptor (Homo sapiens) (UniProt P30556); experiment: NVS_GPCR_hAT1: NovaScreen (NVS) G Protein-Coupled Receptor Assay for human Angiotensin II receptor type 1 (AT1) (AID 2283263)
Outline: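 Membranes from KAN-TS cells; radioligand competitive displacement, 3 h, filtration and scintillation counting. Single-point duplicate screen at 25 uM, then concentration-response up to 50 uM for hits; loss of signal fitted versus DMSO.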

[6] = biological target: human Dopamine Receptor D4.4 (DRD4.4), DRD4 (gene 1815) (UniProt P21917); experiment: NVS_GPCR_hDRD4.4: NovaScreen (NVS) G Protein-Coupled Receptor Assay for human Dopamine Receptor D4.4 (DRD4.4) (AID 2283264)
human Dopamine Receptor D4.4 (DRD4.4), DRD4 (gene 1815), sequence (P21917 whole entry, looked up): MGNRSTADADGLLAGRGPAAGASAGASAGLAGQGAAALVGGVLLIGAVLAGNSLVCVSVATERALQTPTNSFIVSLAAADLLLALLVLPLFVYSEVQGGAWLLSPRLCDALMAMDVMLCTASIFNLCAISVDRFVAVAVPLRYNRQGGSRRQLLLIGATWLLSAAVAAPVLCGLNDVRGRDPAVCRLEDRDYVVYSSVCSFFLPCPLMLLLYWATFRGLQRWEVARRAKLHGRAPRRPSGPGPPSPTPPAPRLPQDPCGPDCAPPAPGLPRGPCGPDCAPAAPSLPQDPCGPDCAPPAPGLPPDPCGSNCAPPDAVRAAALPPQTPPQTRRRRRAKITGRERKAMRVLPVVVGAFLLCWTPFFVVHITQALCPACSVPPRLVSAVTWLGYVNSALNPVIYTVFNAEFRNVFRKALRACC
Outline: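 Radioligand displacement on human DRD4.4 from CHO-derived membranes, 1 hour incubation, bound counts read by filtration and scintillation. Primary screen in duplicate at 25 uM; actives followed up in concentration series.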

[7] = biological target: human Dopamine Receptor D2 (DRD2), DRD2 (gene 1813) (UniProt P14416); experiment: NVS_GPCR_hDRD2s: NovaScreen (NVS) G Protein-Coupled Receptor Assay for human Dopamine Receptor D2 (DRD2) (AID 2283266)
human Dopamine Receptor D2 (DRD2), DRD2 (gene 1813), sequence (P14416 whole entry, looked up): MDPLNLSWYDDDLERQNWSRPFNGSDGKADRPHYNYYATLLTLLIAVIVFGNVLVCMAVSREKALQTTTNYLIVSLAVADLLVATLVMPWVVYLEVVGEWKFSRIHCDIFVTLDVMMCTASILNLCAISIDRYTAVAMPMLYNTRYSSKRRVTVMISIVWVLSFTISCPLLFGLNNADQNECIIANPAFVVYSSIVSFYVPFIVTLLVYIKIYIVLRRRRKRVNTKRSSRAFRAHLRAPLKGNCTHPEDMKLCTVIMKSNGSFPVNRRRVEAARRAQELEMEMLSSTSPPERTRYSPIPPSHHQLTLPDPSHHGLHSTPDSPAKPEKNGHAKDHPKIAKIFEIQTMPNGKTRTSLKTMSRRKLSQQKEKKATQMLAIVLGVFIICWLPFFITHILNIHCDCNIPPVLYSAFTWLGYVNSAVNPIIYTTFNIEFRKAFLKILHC
Outline: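 Radioligand displacement used human DRD2 membranes extracted from CHO cells and was read by filter-based scintillation counting after 1.5 hours. Primary screening was in duplicate at 25 uM. Loss of signal versus DMSO was fitted, with concentration series in follow-up.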

[8] = biological target: human Histamine 1 Receptor (H1), HRH1 (gene 3269) (UniProt P35367); experiment: NVS_GPCR_hH1: NovaScreen (NVS) G Protein-Coupled Receptor Assay for human Histamine 1 Receptor (H1) (AID 2283268)
Outline: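 Cell-free radioligand displacement at human H1 receptor, 1 h, filter scintillation counting; primary screen 25 uM in duplicate, hits in concentration series; loss of binding fitted vs DMSO.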

[9] = biological target: D(1A) dopamine receptor (Homo sapiens) (UniProt P21728); experiment: NVS_GPCR_hDRD1: NovaScreen (NVS) G Protein-Coupled Receptor Assay for human Dopamine Receptor D1 (DRD1) (AID 2283269)
D(1A) dopamine receptor (Homo sapiens), sequence (P21728 whole entry, looked up): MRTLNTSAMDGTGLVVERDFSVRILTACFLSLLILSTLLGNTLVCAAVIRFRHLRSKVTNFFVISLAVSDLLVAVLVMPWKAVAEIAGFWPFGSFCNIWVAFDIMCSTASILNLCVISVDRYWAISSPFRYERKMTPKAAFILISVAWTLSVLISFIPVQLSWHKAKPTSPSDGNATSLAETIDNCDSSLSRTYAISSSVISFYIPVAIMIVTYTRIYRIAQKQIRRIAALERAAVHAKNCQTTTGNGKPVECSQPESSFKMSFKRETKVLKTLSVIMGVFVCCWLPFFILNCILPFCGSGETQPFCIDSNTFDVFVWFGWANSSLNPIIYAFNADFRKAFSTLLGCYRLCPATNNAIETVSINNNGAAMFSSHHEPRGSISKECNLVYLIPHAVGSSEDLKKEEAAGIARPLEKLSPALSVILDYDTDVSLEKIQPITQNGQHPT
Outline: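 Extracted HEK293 DRD1 is incubated 1 h with compound and a tritiated or iodinated radioligand, then filtered and counted. Screening runs 25 uM in duplicate with on-plate positive and negative controls.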

[10] = biological target: Muscarinic acetylcholine receptor M1 (Homo sapiens) (UniProt P11229); experiment: NVS_GPCR_hM1: NovaScreen (NVS) G Protein-Coupled Receptor Assay for human Muscarinic, M1 Receptor (AID 2283270)
Outline: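 Cell-free radioligand displacement using membrane protein extracted from CHO cells, read by filter-based scintillation counting 1 h after dosing. Loss of bound signal fitted versus DMSO; primary screen single concentration 25 uM in duplicate, actives followed by concentration series.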

[11] = biological target: human Leukotriene B4 Receptor 1 (LTB4-BLT1), LTB4R (gene 1241) (UniProt Q15722); experiment: NVS_GPCR_hLTB4_BLT1: NovaScreen (NVS) G Protein-Coupled Receptor Assay for human Leukotriene B4 Receptor 1 (LTB4-BLT1) (AID 2283271)
Outline: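 Radioligand displacement binding on receptor extracted from human neutrophils, cell-free, 1 h after dosing; filter-based scintillation counting. Primary screen in duplicate at 25 uM, actives retested in concentration-response up to 50 uM; loss of signal versus DMSO.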

[12] = biological target: Muscarinic acetylcholine receptor M3 (Homo sapiens) (UniProt P20309); experiment: NVS_GPCR_hM3: NovaScreen (NVS) G Protein-Coupled Receptor Assay for human Muscarinic, M3 Receptor (AID 2283272)
Muscarinic acetylcholine receptor M3 (Homo sapiens), sequence (P20309 whole entry, looked up): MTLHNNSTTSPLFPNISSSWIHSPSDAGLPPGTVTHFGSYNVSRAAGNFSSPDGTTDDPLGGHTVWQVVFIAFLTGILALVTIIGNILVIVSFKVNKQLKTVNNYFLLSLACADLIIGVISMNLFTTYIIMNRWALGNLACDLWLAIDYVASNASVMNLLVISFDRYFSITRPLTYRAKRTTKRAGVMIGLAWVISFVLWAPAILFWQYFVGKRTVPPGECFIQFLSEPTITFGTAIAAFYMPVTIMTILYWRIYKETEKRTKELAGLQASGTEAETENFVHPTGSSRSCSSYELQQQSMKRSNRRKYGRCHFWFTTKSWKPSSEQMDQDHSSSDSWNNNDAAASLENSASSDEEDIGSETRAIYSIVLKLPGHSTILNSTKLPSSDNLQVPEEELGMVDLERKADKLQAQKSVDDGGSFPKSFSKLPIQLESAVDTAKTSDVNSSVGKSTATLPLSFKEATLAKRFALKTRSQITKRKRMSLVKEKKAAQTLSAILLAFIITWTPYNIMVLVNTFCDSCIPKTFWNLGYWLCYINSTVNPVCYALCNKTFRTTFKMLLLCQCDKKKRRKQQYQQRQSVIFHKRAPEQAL
Outline: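 Radioligand displacement binding on human M3 receptor in CHO-derived membranes, 1 h incubation, filter-based scintillation counting. Primary screen in duplicate at 25 uM; actives followed up in concentration series; loss of signal versus DMSO.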

[13] = biological target: human Muscarinic, M4 Receptor, CHRM4 (gene 1132) (UniProt P08173); experiment: NVS_GPCR_hM4: NovaScreen (NVS) G Protein-Coupled Receptor Assay for human Muscarinic, M4 Receptor (AID 2283274)
human Muscarinic, M4 Receptor, CHRM4 (gene 1132), sequence (P08173 whole entry, looked up): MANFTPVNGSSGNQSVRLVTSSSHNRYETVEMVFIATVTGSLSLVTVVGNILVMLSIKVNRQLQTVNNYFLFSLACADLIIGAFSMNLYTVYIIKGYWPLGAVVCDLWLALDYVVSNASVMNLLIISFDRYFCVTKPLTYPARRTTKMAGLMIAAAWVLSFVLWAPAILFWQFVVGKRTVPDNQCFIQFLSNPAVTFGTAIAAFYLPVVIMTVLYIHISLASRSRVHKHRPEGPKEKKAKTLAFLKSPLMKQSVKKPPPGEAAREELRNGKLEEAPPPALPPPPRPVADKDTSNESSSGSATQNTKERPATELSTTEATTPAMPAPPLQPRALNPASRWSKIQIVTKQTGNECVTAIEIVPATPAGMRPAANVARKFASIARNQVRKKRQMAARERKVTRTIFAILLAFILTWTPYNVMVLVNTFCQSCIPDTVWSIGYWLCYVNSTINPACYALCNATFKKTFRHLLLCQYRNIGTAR
Outline: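 Cell-free radioligand displacement using CHO-derived human M4 receptor protein, 1 h after dosing; bound radioactivity by filtration and scintillation counting. Primary screen single 25 uM duplicate, actives followed in concentration series.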

[14] = biological target: Muscarinic acetylcholine receptor M5 (Homo sapiens) (UniProt P08912); experiment: NVS_GPCR_hM5: NovaScreen (NVS) G Protein-Coupled Receptor Assay for human Muscarinic, M5 Receptor (AID 2283275)
Outline: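 Radioligand displacement on CHO-derived membrane preparations, 1 h, filter-based scintillation counting. Single-concentration duplicate screen at 25 uM; hits (e.g. 30% inhibition) retested in singleton concentration-response up to 50 uM. Loss of binding fitted versus DMSO.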

[15] = biological target: human Adrenergic, Beta 3 Receptor (Adrb3), ADRB3 (gene 155) (UniProt P13945); experiment: NVS_GPCR_hAdrb3: NovaScreen (NVS) G Protein-Coupled Receptor Assay for human Adrenergic, Beta 3 Receptor (Adrb3) (AID 2283262)
Outline: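 Membranes from SK-N-MC cells pretreated with isoproterenol and 8-bromo-cAMP were used in a radioligand competitive displacement binding assay. Binding was read by filter-based scintillation counting 1 hour after dosing. Primary screening was in duplicate at 25 uM, with concentration series in follow-up.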

[16] = biological target: Muscarinic acetylcholine receptor M2 (Homo sapiens) (UniProt P08172); experiment: NVS_GPCR_hM2: NovaScreen (NVS) G Protein-Coupled Receptor Assay for human Muscarinic, M2 Receptor (AID 2283273)
Muscarinic acetylcholine receptor M2 (Homo sapiens), sequence (P08172 whole entry, looked up): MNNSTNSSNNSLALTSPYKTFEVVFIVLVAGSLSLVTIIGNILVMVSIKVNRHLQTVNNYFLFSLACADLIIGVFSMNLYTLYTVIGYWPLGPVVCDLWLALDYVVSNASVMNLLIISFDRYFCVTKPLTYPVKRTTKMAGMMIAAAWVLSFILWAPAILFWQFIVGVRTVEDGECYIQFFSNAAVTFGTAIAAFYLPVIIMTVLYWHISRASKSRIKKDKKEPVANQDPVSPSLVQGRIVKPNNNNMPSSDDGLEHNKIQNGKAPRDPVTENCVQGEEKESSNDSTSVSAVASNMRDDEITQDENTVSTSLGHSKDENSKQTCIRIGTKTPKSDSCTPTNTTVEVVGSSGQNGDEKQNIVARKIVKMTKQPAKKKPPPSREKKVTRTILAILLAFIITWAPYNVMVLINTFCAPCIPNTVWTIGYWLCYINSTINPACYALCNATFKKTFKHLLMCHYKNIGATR
Outline: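 Cell-free radioligand binding using membranes from CHO cells expressing the receptor; filter-based scintillation counting after 1 hour of compound exposure. Loss of specific binding relative to DMSO baseline; primary screen at 25 uM in duplicate, actives then run in concentration series.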

[17] = biological target: human Neuropeptide Receptor Y1 (NPY1), NPY1R (gene 4886) (UniProt P25929); experiment: NVS_GPCR_hNPY1: NovaScreen (NVS) G Protein-Coupled Receptor Assay for human Neuropeptide Receptor Y1 (NPY1) (AID 2283276)
human Neuropeptide Receptor Y1 (NPY1), NPY1R (gene 4886), sequence (P25929 whole entry, looked up): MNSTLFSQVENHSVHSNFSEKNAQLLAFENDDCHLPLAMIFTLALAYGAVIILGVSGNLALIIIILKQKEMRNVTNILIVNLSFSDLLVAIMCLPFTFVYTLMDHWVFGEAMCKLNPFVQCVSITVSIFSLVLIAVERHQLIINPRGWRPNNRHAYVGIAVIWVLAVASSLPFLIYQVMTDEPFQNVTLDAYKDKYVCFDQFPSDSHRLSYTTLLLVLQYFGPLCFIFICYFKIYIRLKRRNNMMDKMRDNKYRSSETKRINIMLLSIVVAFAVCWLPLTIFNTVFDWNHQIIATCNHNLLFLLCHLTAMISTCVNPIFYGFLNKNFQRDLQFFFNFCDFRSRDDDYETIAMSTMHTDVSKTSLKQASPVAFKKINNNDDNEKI
Outline: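 Cell-free radioligand binding using receptor extracted from SK-N-MC cells, 1 h incubation, filter-based scintillation counting. Primary screen single concentration 25 uM in duplicate; actives followed in concentration series. Loss of bound signal scored versus DMSO.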

[18] = biological target: Neuropeptide Y receptor type 2 (Homo sapiens) (UniProt P49146); experiment: NVS_GPCR_hNPY2: NovaScreen (NVS) G Protein-Coupled Receptor Assay for human Neuropeptide Receptor Y2 (NPY2) (AID 2283277)
Neuropeptide Y receptor type 2 (Homo sapiens), sequence (P49146 whole entry, looked up): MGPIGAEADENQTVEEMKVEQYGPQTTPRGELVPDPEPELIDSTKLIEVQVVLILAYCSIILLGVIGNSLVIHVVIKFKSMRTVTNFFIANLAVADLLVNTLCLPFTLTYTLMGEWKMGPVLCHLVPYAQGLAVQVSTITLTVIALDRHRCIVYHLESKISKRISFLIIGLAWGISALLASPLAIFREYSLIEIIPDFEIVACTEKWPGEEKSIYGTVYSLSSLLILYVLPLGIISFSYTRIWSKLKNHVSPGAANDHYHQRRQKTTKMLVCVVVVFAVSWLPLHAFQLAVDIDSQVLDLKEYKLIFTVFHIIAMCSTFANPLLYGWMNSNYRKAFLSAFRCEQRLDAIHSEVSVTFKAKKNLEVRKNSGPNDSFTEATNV
Outline: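 Radioligand binding on membranes extracted from SK-N-MC cells, cell-free, read 1 h after dosing by filter-based scintillation counting. Loss of signal vs DMSO. Primary screen in duplicate at 25 uM; actives followed up in concentration-response up to 50 uM.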

[19] = biological target: human Endothelin Receptor Type A (ETA), EDNRA (gene 1909) (UniProt P25101); experiment: NVS_GPCR_hETA: NovaScreen (NVS) G Protein-Coupled Receptor Assay for human Endothelin Receptor Type A (ETA) (AID 2283265)
Outline: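 Cell-free radioligand displacement using SH-SY5Y-derived protein, 3 h incubation, filter-based scintillation counting. Primary screen in duplicate at 25 uM; actives then run in concentration-response up to 50 uM; loss of binding fitted versus DMSO.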

[20] = biological target: human Endothelin Receptor Type B (ETB), EDNRB (gene 1910) (UniProt P24530); experiment: NVS_GPCR_hETB: NovaScreen (NVS) G Protein-Coupled Receptor Assay for human Endothelin Receptor Type B (ETB) (AID 2283267)
Outline: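 Human astrocytoma cell membranes; radioligand competitive binding read by filter scintillation counting 4 hours after dosing. Single-concentration duplicate screen at 25 uM, then singleton concentration-response up to 50 uM; loss of signal versus DMSO.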

CCCCC(CC)COC(=O)CC(C(=O)OCC(CC)CCCC)S(=O)(=O)O (stereo unspecified)
outcome [1]: inactive | AC50 [2]: 6.35 µM (active) | AC50 [3]: 7.47 µM (active) | AC50 [4]: 14.6 µM (active) | AC50 [5]: 17.7 µM (active) | AC50 [6]: 10.5 µM (active) | AC50 [7]: 16.5 µM (active) | AC50 [8]: 35.5 µM (active) | AC50 [9]: 7.29 µM (active) | AC50 [10]: 34.6 µM (active) | AC50 [11]: 25 µM (active) | AC50 [12]: 39.4 µM (active) | AC50 [13]: 37.6 µM (active) | AC50 [14]: 18 µM (active)

C=CCOC(=O)c1ccccc1C(=O)OCC=C
AC50 [12]: 36.7 µM (active)

O=C(O)Cc1ccccc1Nc1c(Cl)cccc1Cl
outcome [2]: inactive | outcome [4]: inactive | outcome [15]: inactive

CC1(C)CC(N=C=O)CC(C)(CN=C=O)C1 (stereo unspecified)
outcome [3]: inactive | outcome [9]: inactive | AC50 [16]: 0.367 µM (active) | AC50 [13]: 2.94 µM (active)

Cc1c(C(=O)O)c(O)cc2c1C(=O)c1c(O)c([C@@H]3O[C@H](CO)[C@@H](O)[C@H](O)[C@H]3O)c(O)c(O)c1C2=O
outcome [12]: inactive | outcome [16]: inactive | outcome [13]: inactive

NC(=O)Cn1c(=O)cc(CCN2CCN(c3nccc4sccc34)CC2)c2ccc(F)cc21
AC50 [1]: 2.03 µM (active) | AC50 [2]: 1.38 µM (active) | AC50 [3]: 0.666 µM (active) | AC50 [4]: 8.69 µM (active) | AC50 [6]: 0.023 µM (active) | AC50 [7]: 0.926 µM (active) | AC50 [8]: 0.199 µM (active) | AC50 [9]: 0.00708 µM (active) | AC50 [17]: 9.95 µM (active)

CC(=O)Oc1ccccc1C(=O)O
AC50 [17]: 4.96 µM (active)

CCCCCCCCCCCC(=O)OC
AC50 [18]: 6.92 µM (active)

Cc1nc(-c2ccc3c(c2)CCN(CCC2CCC(NC(=O)/C=C/c4ccc(F)cc4)CC2)CC3)no1 (stereo unspecified)
outcome [7]: inactive | AC50 [10]: 0.148 µM (active) | outcome [12]: inactive | AC50 [16]: 0.0463 µM (active) | AC50 [13]: 0.123 µM (active) | outcome [14]: inactive

Cc1ccc2ncccc2c1
outcome [2]: inactive

CNC(=O)[C@H]1O[C@@H](n2cnc3c(NCc4cc(Cl)ccc4OCc4cc(C)no4)ncnc32)[C@H](O)[C@@H]1N
outcome [3]: inactive

Nc1nc(N)c2nc(CNc3ccc(C(=O)N[C@@H](CCC(=O)O)C(=O)O)cc3)cnc2n1
outcome [6]: inactive | AC50 [7]: 18.3 µM (active) | AC50 [9]: 38.9 µM (active) | AC50 [16]: 40.7 µM (active) | outcome [18]: inactive

Cc1ccc(Cl)cc1
outcome [18]: inactive

O=C(N[C@@H](Cc1ccccc1)[C@@H](O)C(=O)N1C[C@@H](O)[C@@H](O)C1)c1cc2cc(Cl)ccc2[nH]1
outcome [9]: inactive | outcome [13]: inactive

CCCCc1ccc2c(n1)[C@@H](c1ccc(OC)cc1C[C@H](C)C(=O)O)[C@H](C(=O)O)[C@H]2c1ccc2c(c1)OCO2
AC50 [19]: 4.72 nM (active) | AC50 [20]: 3.61 nM (active)

C[C@]12C=CC(=O)C=C1CC[C@@H]1[C@@H]2C(=O)C[C@@]2(C)[C@H]1CC[C@]2(O)C(=O)CO
AC50 [16]: 15 µM (active) | AC50 [13]: 25 µM (active)
